Experimental data: the supplement of paper PMC6555819

What was measured:
Assay in all cases: PBM binding z-score (relative to random genomic background probes); higher = stronger binding; sequences stand for … in GC…GCGATTGACAGCGTAGAATGAAGG
[1] = tested on: FXR:RXRa (NR concentration 270 nM, RXRa partner concentration 90 nM)
Method in brief: (§1)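 Regression normalization was applied to scanned fluorescence from custom Agilent 4×180K protein-binding microarrays. Before scanning, arrays were incubated 1 h with ligand-free nuclear receptor dimers, and binding was detected with antibodies against each partner (one per run). Binding z-scores use the random background probes as reference.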

[2] = tested on: LXRa:RXRa (NR concentration 270 nM, RXRa partner concentration 90 nM)
Method in brief: as §1

[3] = tested on: LXRa homodimer (NR concentration 270 nM)
Method in brief: as §1

[4] = tested on: LXRb:RXRa (NR concentration 270 nM, RXRa partner concentration 90 nM)
Method in brief: as §1

[5] = tested on: LXRb homodimer (NR concentration 270 nM)
Method in brief: as §1

[6] = tested on: PPARa:RXRa (NR concentration 270 nM, RXRa partner concentration 90 nM)
Method in brief: as §1

[7] = tested on: PPARg:RXRa (NR concentration 180 nM, RXRa partner concentration 90 nM)
Method in brief: as §1

[8] = tested on: PPARg:RXRa 270nM:90nM, anti-RXR (NR concentration 270 nM, RXRa partner concentration 90 nM)
Method in brief: as §1

[9] = tested on: PPARg:RXRa 30nM:10nM, anti-RXR (NR concentration 30 nM, RXRa partner concentration 10 nM)
Method in brief: as §1

[10] = tested on: PPARg:RXRa 90nM:30nM, anti-RXR (NR concentration 90 nM, RXRa partner concentration 30 nM)
Method in brief: as §1

[11] = tested on: PPARg:RXRa DBDmut IVT, anti-RXR (DBD mutation: RXRa K156A/R161A, NR concentration 270 nM, RXRa partner concentration 90 nM)
Method in brief: as §1

[12] = tested on: PPARg:RXRa IVT, anti-PPARg (NR concentration 270 nM, RXRa partner concentration 90 nM)
Method in brief: as §1

[13] = tested on: PPARg DBDmut:RXRa IVT, anti-PPARg (DBD mutation: PPARg1 K132A/R137A, NR concentration 270 nM, RXRa partner concentration 90 nM)
Method in brief: as §1

[14] = tested on: PPARg DBDmut IVT, anti-PPARg (DBD mutation: PPARg1 K132A/R137A, NR concentration 270 nM)
Method in brief: as §1

[15] = tested on: PPARg homodimer (NR concentration 180 nM)
Method in brief: as §1

[16] = tested on: PXR:RXRa (NR concentration 270 nM, RXRa partner concentration 90 nM)
Method in brief: as §1

[17] = tested on: PXR homodimer (NR concentration 270 nM)
Method in brief: as §1

[18] = tested on: RARa:RXR (NR concentration 270 nM, RXRa partner concentration 90 nM)
Method in brief: as §1

[19] = tested on: RARa homodimer (NR concentration 270 nM)
Method in brief: as §1

[20] = tested on: RARb:RXRa (NR concentration 270 nM, RXRa partner concentration 90 nM)
Method in brief: as §1

Row | Sequence | PBM binding z-score [1] | PBM binding z-score [2] | PBM binding z-score [3] | PBM binding z-score [4] | PBM binding z-score [5] | PBM binding z-score [6] | PBM binding z-score [7] | PBM binding z-score [8] | PBM binding z-score [9] | PBM binding z-score [10] | PBM binding z-score [11] | PBM binding z-score [12] | PBM binding z-score [13] | PBM binding z-score [14] | PBM binding z-score [15] | PBM binding z-score [16] | PBM binding z-score [17] | PBM binding z-score [18] | PBM binding z-score [19] | PBM binding z-score [20]
1 | TCATATAGGTAATACAGGTGAACGTCGGCATCTA | 0.964 | 1.09 | 0.498 | 1.15 | 0.51 | 1.98 | 1.72 | 2.78 | 4.08 | 3.27 | 4.33 | 3.64 | 1.21 | 1.68 | 1.2 | 0.756 | 0.663 | 1.55 | 2.19 | 0.705
2 | CGAACTACGTCAAGGACAGTGAATCTCCGCACGC | -0.000991 | -0.458 | 0.0307 | -0.729 | -0.268 | -0.387 | 0.65 | -0.549 | -0.403 | -0.799 | -0.146 | -0.464 | -0.384 | -0.387 | -0.76 | -0.445 | 0.128 | -0.00341 | -0.551 | 0.27
3 | TCTCGGAGGACACGAAGTTCAGAGCTTTCCAGAG | 0.621 | 0.0816 | -0.00666 | 0.0852 | -0.97 | 0.472 | -0.146 | 1.2 | 2.18 | 1.76 | 1.43 | -0.00253 | -0.707 | -1.05 | -0.195 | 1.39 | 2.87 | 0.555 | -0.518 | 2.36
4 | CCTACTGGGCCATCAGGTCATTAATATCAACGTT | 1.02 | 0.82 | 1.3 | 1.37 | -0.00307 | 2.46 | 2.9 | 3.3 | 0.96 | 3.01 | 4.28 | 5.01 | 0.502 | 0.269 | 2.46 | 1.25 | 0.741 | 1.51 | 0.585 | 1.94
5 | ATCTCTAGGTAAAGATAGTTCAATGAATGCAAAT | 0.446 | 4.83 | 1.09 | 1.44 | 0.777 | 1.15 | 1.03 | 0.735 | 0.381 | 0.638 | 2.11 | 1.74 | 1.55 | 1.22 | 0.945 | 1.65 | 1.02 | 0.946 | 1.4 | 1.07
6 | CTACCAAGGTGAACAAGGTCGTTAATTACTATTC | 1.3 | 1.23 | 0.268 | 1.86 | -0.284 | 2.61 | 1.07 | 1.5 | 0.266 | 1.15 | 2.2 | 2.78 | 0.73 | 0.27 | 1.17 | 2.76 | 1.14 | 2.57 | 0.262 | 2.11
7 | CAGCCTAGGTCAGGGGCAGTATAGGAGGAACGTT | 2.14 | 1.38 | -0.331 | 1.27 | -0.805 | 2.38 | 1.3 | 1.75 | 0.184 | 0.954 | 1.2 | 1.71 | -0.201 | -0.982 | 1.41 | 0.677 | -0.048 | 1.33 | 0.0151 | 3.5
8 | CAGCCTATGTCAGGGCCAGTATAGGAGGAACGTT | -0.392 | -0.569 | -0.136 | -0.524 | -0.259 | -0.324 | 0.129 | -0.472 | -0.514 | -0.506 | -0.717 | -0.807 | -1.25 | -0.192 | -0.0188 | -0.63 | -0.46 | -0.507 | -0.292 | 0.105
9 | ACTAGCAGGCTAAGTTTGGGTCACTCAAACAAAG | -0.0373 | -0.132 | -0.315 | 0.424 | -0.557 | 1.28 | -0.0855 | 0.315 | -0.575 | -0.155 | 0.316 | 0.557 | -0.411 | -0.519 | -0.136 | 0.49 | -0.438 | 1.31 | -0.552 | 1.17
10 | CCTAGCAGGCCAATCTGGGTCCCTCAAGGCTTGA | -0.114 | -0.609 | -0.704 | -0.838 | -1.11 | -0.178 | -0.823 | -0.653 | -1.08 | -0.919 | 1.13 | 0.925 | -1.33 | -1.81 | -1.12 | -0.641 | -0.809 | -0.522 | -0.809 | 0.0212
11 | TTACAAAGGTGAAGGTCGTTGATCCCTCTGTAGA | 3.61 | 2.92 | 0.147 | 2.33 | -0.453 | 3.81 | 3.92 | 4.48 | 2.28 | 4.11 | 2.62 | 3.97 | 0.246 | 0.134 | 1.47 | 2.32 | 0.241 | 2.74 | 0.198 | 3.56
12 | CCTATTAGGTGACCATAAGGGCAACCGAAGCTCG | 0.883 | 0.519 | -0.266 | 0.209 | -0.299 | 1.81 | 1.73 | 1.56 | 0.344 | 0.657 | 5.2 | 4.27 | 0.935 | -0.392 | 0.93 | 0.636 | 0.326 | 1.19 | 0.485 | 1.87
13 | TGAATGAGGTTATAAGATCTGGGAACGTTGCAAA | 1.32 | 1.03 | -0.215 | 1.06 | -0.0795 | 2.54 | 1.01 | 1.83 | 0.892 | 1.58 | 1.24 | 1.57 | 0.727 | -0.0307 | 0.305 | 0.714 | -0.0184 | 1.12 | 0.0804 | 1.07
14 | TCGAGTAGGTTGGGGGCATTCAGAATGGCGTCGA | 1.39 | 1.94 | 0.352 | 3.96 | 6.82 | 2.48 | 0.614 | 2.35 | 2.29 | 2.28 | 1.25 | 2.38 | 3.04 | 5.62 | 0.737 | 2.82 | 1.75 | 1.98 | 0.0369 | 1.6
